# Measured values reported in the supplement of paper PMC4022240.
# ± gives the standard deviation.
# T1: HaloTag-ATRX ADD domain (163-292)
# T1 chain: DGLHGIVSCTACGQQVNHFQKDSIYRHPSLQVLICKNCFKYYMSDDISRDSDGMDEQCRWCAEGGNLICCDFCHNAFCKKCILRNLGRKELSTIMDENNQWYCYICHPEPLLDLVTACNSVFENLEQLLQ
# B1: H3 11-23 T G G K A P Rme Kme3 Q L A T K (peptide)
# chain: TGGKAPRKQLATK
# B2: H3 11-23 T G G K A P Rme2a K Q L A T K (peptide)
# chain: TGGKAPRKQLATK
# B3: H3 11-23 T G G K A P Rme Kme Q L A T K (peptide)
# chain: TGGKAPRKQLATK
# B4: H3 11-23 T G G K A P Rme2s K Q L A T K (peptide)
# chain: TGGKAPRKQLATK
# B5: H3 11-23 T G G K A P Rme2a Kme2 Q L A T K (peptide)
# chain: TGGKAPRKQLATK
# What was measured:
# Experiment in all cases: peptide microarray binding signal (635 nm), min-max normalized on array (fraction of array maximum); higher = stronger binding
# Settings in all cases: peptide region: H3 11-23
# [1] = molecular target: T1, HaloTag-ATRX ADD domain (163-292)
# Summary of the method: (§1)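 Within each library, mean intensities of triplicate spots were min-max scaled to give the binding signal. The spots were histone 13-mer peptide–cellulose conjugates on nitrocellulose with a Cy3 tracer, blocked overnight at 4°C. They were then probed for 1 h at 4°C using biotin-labelled HaloTag reader fusions (10 nM to 1 μM) with streptavidin-Alexa Fluor 647 or rabbit histone antibodies (1:10,000 to 1:2,000) with anti-rabbit Alexa 647, and scanned at 635 nm for signal and 532 nm for misprints on an Axon GenePix 4000B.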
# [2] = molecular target: HaloTag-ING2 PHD (mouse Ing2 200-280)
# Summary of the method: as §1
# [3] = molecular target: anti-H3K4me3 antibody ab8580
# Summary of the method: as §1
# [4] = molecular target: anti-H3K9me3 antibody ab8898
# Summary of the method: as §1
# [5] = peptide modifications: H3R17me1 H3K18me3, binder concentration: 1:2,000 dilution
# [6] = peptide modifications: H3R17me1 H3K18me3, binder concentration: 1:10,000 dilution
# [7] = peptide modifications: H3R17me2a, binder concentration: 1:2,000 dilution
# [8] = peptide modifications: H3R17me2a, binder concentration: 1:10,000 dilution
# [9] = peptide modifications: H3R17me1 H3K18me1, binder concentration: 1:2,000 dilution
# [10] = peptide modifications: H3R17me1 H3K18me1, binder concentration: 1:10,000 dilution
# [11] = peptide modifications: H3R17me2s, binder concentration: 1:2,000 dilution
# [12] = peptide modifications: H3R17me2s, binder concentration: 1:10,000 dilution
# [13] = peptide modifications: H3R17me2a H3K18me2, binder concentration: 1:2,000 dilution
# [14] = peptide modifications: H3R17me2a H3K18me2, binder concentration: 1:10,000 dilution
binder,measurement,setting,value
B1,peptide microarray binding signal,"[1]; peptide modifications: H3R17me1 H3K18me3, binder concentration: 50 nM",0.0105 ± 0.00069
same,peptide microarray binding signal,"[1]; peptide modifications: H3R17me1 H3K18me3, binder concentration: 500 nM",0.0187 ± 0.002
same,peptide microarray binding signal,"[2]; peptide modifications: H3R17me1 H3K18me3, binder concentration: 10 nM",0.00901 ± 0.00033
same,peptide microarray binding signal,"[2]; peptide modifications: H3R17me1 H3K18me3, binder concentration: 100 nM",0.014 ± 0.0016
same,peptide microarray binding signal,[3]; [5],0.468 ± 0.19
same,peptide microarray binding signal,[3]; [6],0.29 ± 0.07
same,peptide microarray binding signal,[4]; [5],0.0548 ± 0.023
same,peptide microarray binding signal,[4]; [6],0.0168 ± 0.0037
B2,peptide microarray binding signal,"[1]; peptide modifications: H3R17me2a, binder concentration: 50 nM",0.0047 ± 0.00017
same,peptide microarray binding signal,"[1]; peptide modifications: H3R17me2a, binder concentration: 500 nM",0.00767 ± 0.00072
same,peptide microarray binding signal,"[2]; peptide modifications: H3R17me2a, binder concentration: 10 nM",0.00328 ± 9.3e-05
same,peptide microarray binding signal,"[2]; peptide modifications: H3R17me2a, binder concentration: 100 nM",0.00921 ± 0.0033
same,peptide microarray binding signal,[3]; [7],0.001001 ± 8.5e-06
same,peptide microarray binding signal,[3]; [8],0.000742
same,peptide microarray binding signal,[4]; [7],0.00116 ± 7.7e-05
same,peptide microarray binding signal,[4]; [8],0.00156 ± 3e-05
B3,peptide microarray binding signal,"[1]; peptide modifications: H3R17me1 H3K18me1, binder concentration: 50 nM",0.009 ± 0.00036
same,peptide microarray binding signal,"[1]; peptide modifications: H3R17me1 H3K18me1, binder concentration: 500 nM",0.018 ± 0.0028
same,peptide microarray binding signal,"[2]; peptide modifications: H3R17me1 H3K18me1, binder concentration: 10 nM",0.0114 ± 0.001
same,peptide microarray binding signal,"[2]; peptide modifications: H3R17me1 H3K18me1, binder concentration: 100 nM",0.0208 ± 0.0062
same,peptide microarray binding signal,[3]; [9],0.00808 ± 0.0017
same,peptide microarray binding signal,[3]; [10],0.00622 ± 0.0014
same,peptide microarray binding signal,[4]; [9],0.0021 ± 0.00037
same,peptide microarray binding signal,[4]; [10],0.00161 ± 4.1e-05
B4,peptide microarray binding signal,"[1]; peptide modifications: H3R17me2s, binder concentration: 50 nM",0.00332 ± 8.4e-05
same,peptide microarray binding signal,"[1]; peptide modifications: H3R17me2s, binder concentration: 500 nM",0.00543 ± 0.00073
same,peptide microarray binding signal,"[2]; peptide modifications: H3R17me2s, binder concentration: 10 nM",0.003163 ± 1.7e-05
same,peptide microarray binding signal,"[2]; peptide modifications: H3R17me2s, binder concentration: 100 nM",0.00411 ± 0.00034
same,peptide microarray binding signal,[3]; [11],0.001 ± 5.2e-05
same,peptide microarray binding signal,[3]; [12],0.00108
same,peptide microarray binding signal,[4]; [11],0.00128 ± 0.00017
same,peptide microarray binding signal,[4]; [12],0.0011 ± 4e-05
B5,peptide microarray binding signal,"[1]; peptide modifications: H3R17me2a H3K18me2, binder concentration: 50 nM",0.00937 ± 0.0035
same,peptide microarray binding signal,"[1]; peptide modifications: H3R17me2a H3K18me2, binder concentration: 500 nM",0.011 ± 0.00034
same,peptide microarray binding signal,"[2]; peptide modifications: H3R17me2a H3K18me2, binder concentration: 10 nM",0.0112 ± 0.0018
same,peptide microarray binding signal,"[2]; peptide modifications: H3R17me2a H3K18me2, binder concentration: 100 nM",0.0143 ± 0.00077
same,peptide microarray binding signal,[3]; [13],0.00423 ± 0.00094
same,peptide microarray binding signal,[3]; [14],0.0032 ± 0.00019
same,peptide microarray binding signal,[4]; [13],0.00186 ± 6.1e-05
same,peptide microarray binding signal,[4]; [14],0.001787 ± 1.7e-05
